# Experiments:
# Assay in all cases: DAPPL (digital affinity profiling via proximity ligation, sequencing); 10 mM Tris-HCl pH 7.5, 50 mM NaCl, 1 mM DTT, 4% glycerol, room temperature, 30 min; GST-TFs on glutathione beads, 16-mer random dsDNA library, 0.1% formaldehyde crosslink after washing; high values mean tight binding
# FLI1 = target: T1, FLI1 (Homo sapiens, UniProt Q01543 1-452); settings: protein: recombinant; tags: N-terminal GST; dsDNA, one strand shown
# T1 sequence: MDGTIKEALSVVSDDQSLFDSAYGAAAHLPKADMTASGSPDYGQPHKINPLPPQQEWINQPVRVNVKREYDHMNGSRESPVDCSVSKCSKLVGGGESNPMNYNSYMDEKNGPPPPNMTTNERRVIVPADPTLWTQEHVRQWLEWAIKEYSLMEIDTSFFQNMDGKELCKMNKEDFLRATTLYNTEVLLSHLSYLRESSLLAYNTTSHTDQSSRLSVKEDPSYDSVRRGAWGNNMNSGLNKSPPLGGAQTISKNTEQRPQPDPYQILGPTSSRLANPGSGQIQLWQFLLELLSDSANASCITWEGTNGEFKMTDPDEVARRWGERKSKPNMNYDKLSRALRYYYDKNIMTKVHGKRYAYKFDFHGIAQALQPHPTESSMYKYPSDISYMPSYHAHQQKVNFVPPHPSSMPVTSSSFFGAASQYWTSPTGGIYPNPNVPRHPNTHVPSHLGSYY
# Procedure, shortened: (§1)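 Human transcription factors carrying a GST fusion were produced in yeast, bound to glutathione beads, tagged with DNA barcodes and pooled together with a tag-only sample. Each pool was held with 200 nmole of a random double-stranded 16-mer DNA library in Tris/NaCl/DTT/glycerol buffer for 30 min at room temperature, then washed, crosslinked in 0.1% formaldehyde, proximity-ligated with BsaI/T4 ligase (1 h, 37 °C), PCR-amplified and sequenced on an Illumina NextSeq500. Binding signal is the read frequency of each hexamer for a given factor divided by its frequency in the tag-only sample.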
# ELK1 = target: T2, ELK1 (Homo sapiens, UniProt P19419 1-428); settings: protein: recombinant; tags: N-terminal GST; dsDNA, one strand shown
# T2 sequence: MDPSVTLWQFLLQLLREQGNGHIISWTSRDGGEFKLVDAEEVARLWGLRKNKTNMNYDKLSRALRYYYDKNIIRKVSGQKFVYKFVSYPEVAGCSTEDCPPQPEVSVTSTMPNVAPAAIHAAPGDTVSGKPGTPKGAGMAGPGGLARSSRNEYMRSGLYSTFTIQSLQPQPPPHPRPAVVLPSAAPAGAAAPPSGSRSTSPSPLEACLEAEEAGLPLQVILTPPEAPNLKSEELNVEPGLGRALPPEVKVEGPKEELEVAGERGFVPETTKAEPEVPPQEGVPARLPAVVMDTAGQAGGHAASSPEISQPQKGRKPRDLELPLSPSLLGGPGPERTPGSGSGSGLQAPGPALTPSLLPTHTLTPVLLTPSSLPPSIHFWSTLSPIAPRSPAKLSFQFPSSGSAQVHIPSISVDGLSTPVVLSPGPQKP
# Procedure, shortened: as §1
# GABPA = target: T3, GABPA (Homo sapiens, UniProt Q06546 1-454); settings: protein: recombinant; tags: N-terminal GST; dsDNA, one strand shown
# T3 sequence: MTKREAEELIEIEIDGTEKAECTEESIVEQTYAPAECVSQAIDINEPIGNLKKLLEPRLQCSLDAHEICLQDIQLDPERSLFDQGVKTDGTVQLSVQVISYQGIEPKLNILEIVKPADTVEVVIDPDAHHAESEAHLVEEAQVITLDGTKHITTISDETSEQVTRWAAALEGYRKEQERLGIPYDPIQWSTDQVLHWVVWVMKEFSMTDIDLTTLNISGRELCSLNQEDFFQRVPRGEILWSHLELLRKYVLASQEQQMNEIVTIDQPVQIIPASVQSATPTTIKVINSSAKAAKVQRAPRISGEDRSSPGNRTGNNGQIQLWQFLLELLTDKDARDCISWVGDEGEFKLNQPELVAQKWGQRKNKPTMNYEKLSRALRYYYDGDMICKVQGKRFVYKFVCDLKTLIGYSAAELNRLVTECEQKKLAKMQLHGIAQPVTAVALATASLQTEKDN
# Procedure, shortened: as §1
# ERG = target: T4, ERG (Homo sapiens, UniProt P11308 1-479); settings: protein: recombinant; tags: N-terminal GST; dsDNA, one strand shown
# T4 sequence: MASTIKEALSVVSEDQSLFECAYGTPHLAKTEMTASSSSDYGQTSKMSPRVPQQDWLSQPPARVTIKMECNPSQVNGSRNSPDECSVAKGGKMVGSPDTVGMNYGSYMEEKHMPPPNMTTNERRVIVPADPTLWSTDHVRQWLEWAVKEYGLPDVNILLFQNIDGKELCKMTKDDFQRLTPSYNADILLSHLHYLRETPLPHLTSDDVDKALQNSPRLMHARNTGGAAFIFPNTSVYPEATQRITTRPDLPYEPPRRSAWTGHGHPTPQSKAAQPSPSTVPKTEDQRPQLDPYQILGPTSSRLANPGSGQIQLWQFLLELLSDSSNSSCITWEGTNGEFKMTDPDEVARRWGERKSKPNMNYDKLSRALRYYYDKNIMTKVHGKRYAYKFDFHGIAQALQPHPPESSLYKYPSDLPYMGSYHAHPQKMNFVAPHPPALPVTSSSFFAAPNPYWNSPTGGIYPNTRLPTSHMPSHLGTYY
# Procedure, shortened: as §1
# ELF1 = ELF1 (Homo sapiens, UniProt P32519 1-619); settings: protein: recombinant; tags: N-terminal GST; dsDNA, one strand shown
# Sequence of ELF1 (P32519 whole entry): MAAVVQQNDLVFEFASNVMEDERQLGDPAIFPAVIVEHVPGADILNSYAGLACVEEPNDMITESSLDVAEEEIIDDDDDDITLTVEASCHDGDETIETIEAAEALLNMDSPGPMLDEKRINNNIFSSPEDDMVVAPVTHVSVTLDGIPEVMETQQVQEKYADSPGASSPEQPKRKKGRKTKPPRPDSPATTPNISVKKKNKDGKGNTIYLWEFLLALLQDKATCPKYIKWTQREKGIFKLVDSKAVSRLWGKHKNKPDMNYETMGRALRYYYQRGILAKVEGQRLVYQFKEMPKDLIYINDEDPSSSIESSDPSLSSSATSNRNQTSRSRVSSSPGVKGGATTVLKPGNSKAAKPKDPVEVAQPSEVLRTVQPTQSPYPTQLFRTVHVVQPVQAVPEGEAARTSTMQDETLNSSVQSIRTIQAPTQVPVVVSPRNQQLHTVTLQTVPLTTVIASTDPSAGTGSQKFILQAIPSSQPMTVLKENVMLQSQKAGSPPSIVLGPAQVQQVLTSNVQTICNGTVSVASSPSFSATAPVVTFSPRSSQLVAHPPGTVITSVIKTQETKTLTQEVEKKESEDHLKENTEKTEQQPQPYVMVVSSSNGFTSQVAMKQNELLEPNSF
# Procedure, shortened: as §1
# EHF = target: T5, EHF (Homo sapiens, UniProt Q9NZC4 1-300); settings: protein: recombinant; tags: N-terminal GST; dsDNA, one strand shown
# T5 sequence: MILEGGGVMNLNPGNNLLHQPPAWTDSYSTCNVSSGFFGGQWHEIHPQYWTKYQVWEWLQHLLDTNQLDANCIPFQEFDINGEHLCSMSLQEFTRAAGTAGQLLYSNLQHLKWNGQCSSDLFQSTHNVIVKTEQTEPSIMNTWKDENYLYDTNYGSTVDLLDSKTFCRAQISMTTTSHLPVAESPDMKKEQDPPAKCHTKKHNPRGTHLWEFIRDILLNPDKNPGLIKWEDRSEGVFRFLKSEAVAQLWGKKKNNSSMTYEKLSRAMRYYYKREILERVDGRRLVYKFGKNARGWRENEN
# Procedure, shortened: as §1
# SPI1 = SPI1 (Homo sapiens, UniProt P17947 1-270); settings: protein: recombinant; tags: N-terminal GST; dsDNA, one strand shown
# Procedure, shortened: as §1
# SPIB = SPIB (Homo sapiens, UniProt Q01892 1-262); settings: protein: recombinant; tags: N-terminal GST; dsDNA, one strand shown
# Sequence of SPIB (Q01892 whole entry): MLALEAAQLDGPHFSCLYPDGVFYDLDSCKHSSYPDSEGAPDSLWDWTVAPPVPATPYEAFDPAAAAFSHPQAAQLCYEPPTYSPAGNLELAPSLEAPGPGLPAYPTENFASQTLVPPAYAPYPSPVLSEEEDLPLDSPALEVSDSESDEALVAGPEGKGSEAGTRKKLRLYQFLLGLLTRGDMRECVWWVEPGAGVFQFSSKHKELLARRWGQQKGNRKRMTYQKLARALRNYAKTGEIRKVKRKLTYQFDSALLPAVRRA
# Procedure, shortened: as §1
# ELK3 = target: T6, ELK3 (Homo sapiens, UniProt P41970 1-407); settings: protein: recombinant; tags: N-terminal GST; dsDNA, one strand shown
# T6 sequence: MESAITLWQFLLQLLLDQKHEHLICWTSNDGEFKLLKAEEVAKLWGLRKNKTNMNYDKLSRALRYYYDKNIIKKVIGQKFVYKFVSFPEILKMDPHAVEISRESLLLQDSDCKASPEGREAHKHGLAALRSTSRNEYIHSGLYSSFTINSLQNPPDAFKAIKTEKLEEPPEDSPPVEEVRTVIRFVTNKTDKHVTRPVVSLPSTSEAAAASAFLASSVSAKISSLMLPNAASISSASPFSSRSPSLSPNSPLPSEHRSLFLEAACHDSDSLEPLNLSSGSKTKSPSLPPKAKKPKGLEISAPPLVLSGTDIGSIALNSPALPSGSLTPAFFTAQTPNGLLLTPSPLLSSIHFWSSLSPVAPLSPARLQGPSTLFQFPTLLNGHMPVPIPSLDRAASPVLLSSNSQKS
# Procedure, shortened: as §1
# FEV = target: T7, FEV (Homo sapiens, UniProt Q99581 1-238); settings: protein: recombinant; tags: N-terminal GST; dsDNA, one strand shown
# T7 sequence: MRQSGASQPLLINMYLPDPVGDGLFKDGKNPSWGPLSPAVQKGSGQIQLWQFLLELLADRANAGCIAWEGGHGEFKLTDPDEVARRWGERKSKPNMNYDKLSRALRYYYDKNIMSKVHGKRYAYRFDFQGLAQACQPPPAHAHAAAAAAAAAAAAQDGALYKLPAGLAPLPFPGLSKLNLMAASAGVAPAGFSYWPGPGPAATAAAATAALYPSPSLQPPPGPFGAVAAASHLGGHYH
# Procedure, shortened: as §1
# ETV5 = ETV5 (Homo sapiens, UniProt P41161 1-510); settings: protein: recombinant; tags: N-terminal GST; dsDNA, one strand shown
# Sequence of ETV5 (P41161 whole entry): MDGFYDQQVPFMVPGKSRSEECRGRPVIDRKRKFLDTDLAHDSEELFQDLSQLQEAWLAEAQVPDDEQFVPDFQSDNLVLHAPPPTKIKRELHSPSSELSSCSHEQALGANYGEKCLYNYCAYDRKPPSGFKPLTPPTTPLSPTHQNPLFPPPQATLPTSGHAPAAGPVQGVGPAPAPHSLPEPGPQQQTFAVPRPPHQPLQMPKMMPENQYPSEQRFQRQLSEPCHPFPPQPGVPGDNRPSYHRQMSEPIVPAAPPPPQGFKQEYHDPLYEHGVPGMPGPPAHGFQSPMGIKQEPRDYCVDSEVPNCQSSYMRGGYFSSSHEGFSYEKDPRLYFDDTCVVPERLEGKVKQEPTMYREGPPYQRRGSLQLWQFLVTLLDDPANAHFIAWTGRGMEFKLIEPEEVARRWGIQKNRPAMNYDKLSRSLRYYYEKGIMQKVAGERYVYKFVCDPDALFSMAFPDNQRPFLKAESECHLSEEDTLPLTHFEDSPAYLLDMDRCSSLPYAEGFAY
# Procedure, shortened: as §1
# HSF1 = HSF1 (Homo sapiens, UniProt Q00613 1-529); settings: protein: recombinant; tags: N-terminal GST; chain copies: 3; dsDNA, one strand shown
# Sequence of HSF1 (Q00613 whole entry): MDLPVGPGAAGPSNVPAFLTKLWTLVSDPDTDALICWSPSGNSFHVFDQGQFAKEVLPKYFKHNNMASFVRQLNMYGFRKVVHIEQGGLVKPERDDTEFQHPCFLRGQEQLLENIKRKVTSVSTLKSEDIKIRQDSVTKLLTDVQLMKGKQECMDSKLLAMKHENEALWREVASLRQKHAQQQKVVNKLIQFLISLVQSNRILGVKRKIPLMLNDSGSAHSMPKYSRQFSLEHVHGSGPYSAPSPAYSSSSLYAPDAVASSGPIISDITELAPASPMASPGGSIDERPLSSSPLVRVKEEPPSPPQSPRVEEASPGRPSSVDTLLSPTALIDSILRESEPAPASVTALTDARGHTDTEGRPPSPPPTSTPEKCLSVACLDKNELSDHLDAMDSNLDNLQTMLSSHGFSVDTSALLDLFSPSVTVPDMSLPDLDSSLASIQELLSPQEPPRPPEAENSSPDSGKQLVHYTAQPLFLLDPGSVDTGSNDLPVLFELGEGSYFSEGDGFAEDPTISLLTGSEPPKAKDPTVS
# Procedure, shortened: as §1
# SPIC = target: T8, SPIC (Homo sapiens, UniProt Q8N5J4 1-248); settings: protein: recombinant; tags: N-terminal GST; dsDNA, one strand shown
# T8 sequence: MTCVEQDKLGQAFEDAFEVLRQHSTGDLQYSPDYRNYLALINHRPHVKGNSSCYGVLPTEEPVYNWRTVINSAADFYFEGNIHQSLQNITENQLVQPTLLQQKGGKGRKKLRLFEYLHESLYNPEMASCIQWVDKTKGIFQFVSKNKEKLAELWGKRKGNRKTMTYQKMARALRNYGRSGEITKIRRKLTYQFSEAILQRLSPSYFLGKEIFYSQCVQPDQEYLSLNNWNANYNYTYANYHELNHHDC
# Procedure, shortened: as §1
# ELF4 = ELF4 (Homo sapiens, UniProt Q99607 1-663); settings: protein: recombinant; tags: N-terminal GST; dsDNA, one strand shown
# Sequence of ELF4 (Q99607 whole entry): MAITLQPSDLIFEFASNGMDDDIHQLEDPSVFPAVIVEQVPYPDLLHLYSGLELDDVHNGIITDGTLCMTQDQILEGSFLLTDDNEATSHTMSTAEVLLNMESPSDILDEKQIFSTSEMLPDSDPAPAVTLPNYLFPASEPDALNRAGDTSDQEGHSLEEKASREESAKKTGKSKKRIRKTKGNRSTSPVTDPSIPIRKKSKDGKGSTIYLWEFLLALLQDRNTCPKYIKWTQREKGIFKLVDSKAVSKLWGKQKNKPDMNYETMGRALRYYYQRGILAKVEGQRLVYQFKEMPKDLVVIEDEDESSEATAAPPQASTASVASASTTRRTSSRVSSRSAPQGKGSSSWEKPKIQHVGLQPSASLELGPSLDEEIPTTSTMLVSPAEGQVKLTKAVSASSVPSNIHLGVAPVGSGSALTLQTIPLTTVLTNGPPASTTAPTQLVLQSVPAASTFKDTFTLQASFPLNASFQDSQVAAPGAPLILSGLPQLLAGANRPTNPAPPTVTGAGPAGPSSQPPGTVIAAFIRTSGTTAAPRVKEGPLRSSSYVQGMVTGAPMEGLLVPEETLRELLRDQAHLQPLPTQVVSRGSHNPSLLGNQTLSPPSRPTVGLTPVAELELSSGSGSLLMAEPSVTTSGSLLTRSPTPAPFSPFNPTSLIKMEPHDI
# Procedure, shortened: as §1
# ELK4 = target: T9, ELK4 (Homo sapiens, UniProt P28324-2 1-405); settings: protein: recombinant; tags: N-terminal GST; dsDNA, one strand shown
# T9 sequence: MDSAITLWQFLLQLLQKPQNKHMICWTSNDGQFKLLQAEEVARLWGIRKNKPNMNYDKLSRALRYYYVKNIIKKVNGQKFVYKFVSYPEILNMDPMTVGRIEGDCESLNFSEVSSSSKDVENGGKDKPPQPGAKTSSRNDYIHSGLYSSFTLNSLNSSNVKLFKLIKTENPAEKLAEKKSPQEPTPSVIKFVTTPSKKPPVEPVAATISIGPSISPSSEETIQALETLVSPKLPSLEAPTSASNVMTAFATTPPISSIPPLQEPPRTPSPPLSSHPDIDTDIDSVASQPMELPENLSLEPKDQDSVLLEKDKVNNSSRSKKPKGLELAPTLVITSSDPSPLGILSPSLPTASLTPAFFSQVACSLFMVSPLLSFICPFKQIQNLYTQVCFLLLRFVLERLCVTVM
# Procedure, shortened: as §1
# ETV2 = target: T10, ETV2 (Homo sapiens, UniProt O00321 1-342); settings: protein: recombinant; tags: N-terminal GST; dsDNA, one strand shown
# T10 sequence: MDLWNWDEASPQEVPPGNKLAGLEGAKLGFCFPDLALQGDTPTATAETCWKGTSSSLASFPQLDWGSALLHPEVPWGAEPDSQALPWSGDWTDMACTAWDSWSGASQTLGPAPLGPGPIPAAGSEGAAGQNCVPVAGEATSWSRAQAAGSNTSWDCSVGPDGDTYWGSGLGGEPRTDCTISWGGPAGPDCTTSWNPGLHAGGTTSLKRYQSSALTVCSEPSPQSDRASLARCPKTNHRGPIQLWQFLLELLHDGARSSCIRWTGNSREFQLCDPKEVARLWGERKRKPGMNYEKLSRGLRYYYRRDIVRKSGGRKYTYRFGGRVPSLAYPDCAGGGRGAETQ
# Procedure, shortened: as §1
# ELF3 = target: T11, ELF3 (Homo sapiens, UniProt P78545 1-371); settings: protein: recombinant; tags: N-terminal GST; dsDNA, one strand shown
# T11 sequence: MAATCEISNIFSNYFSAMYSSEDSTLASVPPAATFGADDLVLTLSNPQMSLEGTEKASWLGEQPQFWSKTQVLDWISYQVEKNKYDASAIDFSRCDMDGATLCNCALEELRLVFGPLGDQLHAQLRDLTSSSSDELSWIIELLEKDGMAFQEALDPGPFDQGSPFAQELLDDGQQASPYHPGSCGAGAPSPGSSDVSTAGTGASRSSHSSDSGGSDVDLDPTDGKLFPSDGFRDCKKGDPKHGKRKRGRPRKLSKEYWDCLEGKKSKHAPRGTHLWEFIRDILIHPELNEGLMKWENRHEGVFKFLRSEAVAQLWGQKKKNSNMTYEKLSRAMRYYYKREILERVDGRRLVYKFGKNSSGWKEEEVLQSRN
# Procedure, shortened: as §1
# CRX = CRX (Homo sapiens, UniProt O43186 1-299); settings: protein: recombinant; tags: N-terminal GST; dsDNA, one strand shown
# Sequence of CRX (O43186 whole entry): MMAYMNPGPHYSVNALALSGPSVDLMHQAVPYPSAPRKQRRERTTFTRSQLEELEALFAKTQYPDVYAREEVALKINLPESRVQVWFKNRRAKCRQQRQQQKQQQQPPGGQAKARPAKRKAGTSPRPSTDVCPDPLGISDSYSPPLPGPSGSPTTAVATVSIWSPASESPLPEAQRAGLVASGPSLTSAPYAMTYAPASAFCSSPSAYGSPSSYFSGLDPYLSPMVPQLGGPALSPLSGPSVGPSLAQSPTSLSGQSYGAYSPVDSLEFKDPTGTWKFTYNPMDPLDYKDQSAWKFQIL
# Procedure, shortened: as §1
# ETV1 = ETV1 (Homo sapiens, UniProt P50549 1-477); settings: protein: recombinant; tags: N-terminal GST; dsDNA, one strand shown
# Sequence of ETV1 (P50549 whole entry): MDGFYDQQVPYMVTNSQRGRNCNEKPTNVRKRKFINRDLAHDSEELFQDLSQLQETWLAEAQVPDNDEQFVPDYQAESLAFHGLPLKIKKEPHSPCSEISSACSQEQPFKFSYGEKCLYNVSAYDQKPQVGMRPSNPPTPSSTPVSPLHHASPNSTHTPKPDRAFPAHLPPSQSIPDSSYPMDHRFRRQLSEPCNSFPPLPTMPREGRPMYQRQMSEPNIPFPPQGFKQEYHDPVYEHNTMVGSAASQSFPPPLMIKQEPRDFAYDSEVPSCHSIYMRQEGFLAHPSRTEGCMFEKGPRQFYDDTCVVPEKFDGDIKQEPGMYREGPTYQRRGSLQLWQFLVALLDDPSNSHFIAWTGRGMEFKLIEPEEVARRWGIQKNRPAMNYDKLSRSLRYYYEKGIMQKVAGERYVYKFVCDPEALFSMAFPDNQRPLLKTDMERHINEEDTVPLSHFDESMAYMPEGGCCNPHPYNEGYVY
# Procedure, shortened: as §1
sequence,measurement,setting,value
TTCGAG,binding signal,FLI1,"1.18 fold enrichment (6-mer frequency, TF over GST control)"
same,binding signal,ELK1,"1.23 fold enrichment (6-mer frequency, TF over GST control)"
same,binding signal,GABPA,"1.31 fold enrichment (6-mer frequency, TF over GST control)"
same,binding signal,ERG,"1.14 fold enrichment (6-mer frequency, TF over GST control)"
same,binding signal,ELF1,"1.25 fold enrichment (6-mer frequency, TF over GST control)"
same,binding signal,EHF,"1.19 fold enrichment (6-mer frequency, TF over GST control)"
same,binding signal,SPI1,"1.21 fold enrichment (6-mer frequency, TF over GST control)"
same,binding signal,SPIB,"1.31 fold enrichment (6-mer frequency, TF over GST control)"
same,binding signal,ELK3,"1.3 fold enrichment (6-mer frequency, TF over GST control)"
same,binding signal,FEV,"1.21 fold enrichment (6-mer frequency, TF over GST control)"
same,binding signal,ETV5,"1.28 fold enrichment (6-mer frequency, TF over GST control)"
same,binding signal,HSF1,"4.43 fold enrichment (6-mer frequency, TF over GST control)"
same,binding signal,SPIC,"1.13 fold enrichment (6-mer frequency, TF over GST control)"
same,binding signal,ELF4,"1.29 fold enrichment (6-mer frequency, TF over GST control)"
same,binding signal,ELK4,"1.26 fold enrichment (6-mer frequency, TF over GST control)"
same,binding signal,ETV2,"1.14 fold enrichment (6-mer frequency, TF over GST control)"
same,binding signal,ELF3,"1.25 fold enrichment (6-mer frequency, TF over GST control)"
same,binding signal,CRX,"1.96 fold enrichment (6-mer frequency, TF over GST control)"
same,binding signal,ETV1,"1.37 fold enrichment (6-mer frequency, TF over GST control)"

# Source: article PMC7862700, “An all-to-all approach to the identification of sequence-specific readers for epigenetic DNA modifications on cytosine”
